The values that follow come from PubChem BioAssay (NCI).

The panel holds about 83,000 compounds, 20% with a hit somewhere; the sample as a whole holds those more often.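 Testing used 96-well plates and a 48-hour single-concentration exposure. Example: -40 means 40% of the starting cells died.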 Values without a mark were called inactive. The source made the active and inactive calls. How the source made its calls: active means growth percent below 10; inactive means the rest.

Test systems include T-47D breast; BT-549 breast; MDA-MB-435 melanoma; SW-620 colon; MCF7 breast; HCT-116 colon; HCC-2998 colon; KM12 colon; MDA-MB-468 breast.
Test in all cases: NCI-60 one-dose screen, 48 h (100 = growth as untreated, 0 = no growth, -100 = all killed)
Details in all cases: 10 µM unless noted

On to `Cc1nn(-c2ccccc2)c2nc(C)n(C(=O)N/N=C/c3cccc([N+](=O)[O-])c3)c(=O)c12`, for which the growth is 91.4% with T-47D breast; 155% in the experiment with BT-549 breast; 96.5% in the experiment with MDA-MB-435 melanoma; 103% in the experiment on SW-620 colon; 77.1% with MCF7 breast; 87.5% in the experiment with HCT-116 colon. Besides, the figures for the growth in the experiment on HCC-2998 colon, in the experiment on KM12 colon and in the experiment with MDA-MB-468 breast were 113%, 100% and 73.1%, respectively.
In the case of `COc1ccc2[nH]c(O)c(N=Nc3nc(-c4ccc(Br)cc4)cs3)c2c1`, the growth in the experiment on T-47D breast is -27.2% (active); with BT-549 breast it was 35%; in the experiment with MDA-MB-435 melanoma, 50.3%; with SW-620 colon it was 4.99% (active); with MCF7 breast, -16.4% (active); with HCT-116 colon, -63.1% (active). The figures for the growth in the experiment on HCC-2998 colon, in the experiment with KM12 colon and in the experiment on MDA-MB-468 breast were 51.4%, 55.6% and -7.45% (active), respectively.
For the compound `O=C(CSc1nnc(-c2ccc(-c3nc4ccccc4[nH]3)cc2)o1)Nc1ccc(Br)cc1`, the growth with T-47D breast was 32.8%; in the experiment with BT-549 breast it was 37.1%; in the experiment on MDA-MB-435 melanoma, 18.3%; in the experiment on SW-620 colon, -47% (active); with MCF7 breast it was 9.69% (active); in the experiment on HCT-116 colon it was 10.3%. The growth was 71.2% in the experiment with HCC-2998 colon, 21.7% in the experiment on KM12 colon and 67.3% in the experiment with MDA-MB-468 breast.
On to `COc1cc(CNC(=O)[C@]23CCC(C)(C)CC2C2=CCC4[C@@]5(C)CCC(OC(C)=O)C(C)(C)C5CC[C@@]4(C)[C@]2(C)CC3)ccc1OCc1cn(-c2ccc(Cl)cc2Cl)nn1` (stereo partly specified), for which the growth is 85.1% with T-47D breast; 118% in the experiment on BT-549 breast; 105% with MDA-MB-435 melanoma; 106% in the experiment with SW-620 colon; 86.5% with MCF7 breast; 98.2% in the experiment with HCT-116 colon. Besides, the growth in the experiment on HCC-2998 colon is 122%; in the experiment with KM12 colon, 101%; in the experiment on MDA-MB-468 breast, 112%.
Regarding `COc1ccc(N=Nc2c(N)nn3c(-c4cc5cc(Br)ccc5oc4=O)ccnc23)cc1`, the growth with T-47D breast is 10.8%; in the experiment on BT-549 breast it was -2.5% (active); in the experiment with MDA-MB-435 melanoma it was 54.2%; in the experiment with SW-620 colon, 56.1%; in the experiment with MCF7 breast it was 26.4%; in the experiment on HCT-116 colon it was 23.8%. The growth is 20.2% in the experiment with HCC-2998 colon, 36.1% in the experiment on KM12 colon and -22.7% (active) in the experiment on MDA-MB-468 breast.
With `FC(F)(F)c1cc2c(Cl)ncnc2n1CCN1CCOCC1`, the growth in the experiment on T-47D breast was 96.2%; in the experiment on BT-549 breast, 60.6%; with MDA-MB-435 melanoma it was 86.4%; in the experiment on SW-620 colon, 59.9%; in the experiment on MCF7 breast it was 89%; in the experiment with HCT-116 colon, 31.7%. Moreover, the growth was -26.6% (active) in the experiment with HCC-2998 colon, 96.4% in the experiment with KM12 colon and 40.1% in the experiment on MDA-MB-468 breast.
As to `Nc1nnc(-c2cncc(Br)c2)c(-c2c[nH]c3ccc(Cl)cc23)n1`, the growth in the experiment with T-47D breast is 34.4%; in the experiment on BT-549 breast, 95.7%; in the experiment on MDA-MB-435 melanoma it was 35%; in the experiment on SW-620 colon, 82.8%; with MCF7 breast, 75.1%; in the experiment with HCT-116 colon, 73.7%. Moreover, the growth in the experiment on HCC-2998 colon is 88.8%; in the experiment on KM12 colon, 74.5%; in the experiment with MDA-MB-468 breast it was 59.4%.
On to `CC(=O)C[n+]1cccc2c3ccccc3ccc21`, for which the growth with T-47D breast is 77.2%; in the experiment with BT-549 breast, 107%; in the experiment on MDA-MB-435 melanoma it was 84.6%; in the experiment on SW-620 colon it was 92.3%; with MCF7 breast, 77.7%; in the experiment on HCT-116 colon, 87.4%. For the same compound, the growth in the experiment with HCC-2998 colon is 114%; in the experiment on KM12 colon it was 88.2%; with MDA-MB-468 breast it was 8.54% (active).
For the compound `CCOc1ccc2[nH]c(=O)c(C(c3nnnn3CC3CCCO3)N3CCN(Cc4ccccc4)CC3)cc2c1` (stereo unspecified), the growth in the experiment on T-47D breast is 106%; in the experiment with BT-549 breast, 81.7%; in the experiment on MDA-MB-435 melanoma, 99.3%; with SW-620 colon it was 98.8%; with MCF7 breast, 92.4%; with HCT-116 colon it was 78%. For the same compound, the growth with HCC-2998 colon is 122%; in the experiment on KM12 colon it was 101%; with MDA-MB-468 breast, 72.4%.
Regarding `Cc1ccc(C2CC(c3ccc(NC(=O)Nc4ccccc4)cc3)=NN2c2ccc(S(C)(=O)=O)cc2)cc1` (stereo unspecified), the growth in the experiment with T-47D breast was 11.9%; in the experiment on BT-549 breast it was -32.8% (active); with MDA-MB-435 melanoma, -7.07% (active); in the experiment on SW-620 colon it was -42.6% (active); in the experiment with MCF7 breast, -34.3% (active); with HCT-116 colon, -36.5% (active). Also, the growth is -80.7% (active) with HCC-2998 colon, -2.32% (active) with KM12 colon and -1.05% (active) in the experiment with MDA-MB-468 breast.
As to `COc1cc(C2C(C(=O)OCc3ccccc3)=C(C)Nc3nc4ccccc4n32)cc(OC)c1OC` (stereo unspecified), the growth in the experiment on T-47D breast is 55.6%; in the experiment on BT-549 breast, 14.2%; with MDA-MB-435 melanoma it was -34.7% (active); in the experiment with SW-620 colon, 31.4%; in the experiment with MCF7 breast it was 7.08% (active); in the experiment with HCT-116 colon it was 2.8% (active). Moreover, the values for the growth in the experiment with HCC-2998 colon, in the experiment with KM12 colon and with MDA-MB-468 breast were 27.8%, 38% and -38% (active), respectively.
For `O=c1ccc(Cn2c(C(F)(F)F)cc3c(Cl)ncnc32)c[nH]1`, the growth is 75.7% with T-47D breast; 4.61% (active) with BT-549 breast; 25.5% with MDA-MB-435 melanoma; 32.5% with SW-620 colon; 82.4% in the experiment with MCF7 breast; 19.5% in the experiment with HCT-116 colon. Also, the results for the growth with HCC-2998 colon, in the experiment with KM12 colon and in the experiment on MDA-MB-468 breast were 40.4%, 105% and 37.2%, respectively.
As for `O=S(=O)(c1nc(-c2ccc(Br)cc2)oc1-c1ccc(Cl)cc1)N1CCCC(O)C1` (stereo unspecified), the growth is 28.8% with T-47D breast; 76.1% with BT-549 breast; 60% with MDA-MB-435 melanoma; 57% with SW-620 colon; 41.5% in the experiment on MCF7 breast; 42.5% with HCT-116 colon. Further, the values for the growth in the experiment on HCC-2998 colon, with KM12 colon and in the experiment on MDA-MB-468 breast were 33.8%, 39% and 45.6%, respectively.
Consider `Cc1nc(Nc2ccccn2)sc1C1=NNC(c2ccccc2F)C1` (stereo unspecified), for which the growth was 33.5% in the experiment with T-47D breast; 36.1% in the experiment with BT-549 breast; -17.9% (active) with MDA-MB-435 melanoma; 32.1% in the experiment with SW-620 colon; 20.1% in the experiment with MCF7 breast; 34.3% in the experiment with HCT-116 colon. Also, the growth was 95.7% in the experiment on HCC-2998 colon, 23.4% in the experiment on KM12 colon and -13.7% (active) in the experiment on MDA-MB-468 breast.
